Screening data as filed in PubChem BioAssay.
HT1080 IDH1KD tx: HT-1080 IDH1 knockdown cell toxicity (counter line) | Potency, µM (highest dose often 46.1 µM), inactives show at the top dose activity, negative = toxicity, actives largely listed as cytotoxic | HT-1080 IDH1 knockdown viability, ATP luminescence, 48 h | 360,000 tested, 2% active;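 further: potency means the concentration at half of the fitted maximal effect; 0% = DMSO wells and -100% = cell-free medium wells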
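% activity derives from luminescence (CellTiter-Glo), normalised to DMSO and no-cell wells. HT-1080-IDH1KD cells, 750/well, had 48 h compound exposure at 37 °C.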
DT40 TDP1 no CPT: qHTS for Inhibitors of human tyrosyl-DNA phosphodiesterase 1 (TDP1): qHTS in cells in absence of CPT; DT40 Tdp1-/- hTDP1 cells, no CPT, ATP luminescence, 48 h; Potency, µM (doses to about 46.2 µM), for inactives: top-dose activity change, negative = growth inhibition, actives largely listed as inhibitors; 420,000 tested, 15% active; AID 686978, 2013; further: potency means the concentration at half of the fitted maximal effect; nearly all actives have a fitted effect of over 55% in size
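Chicken DT40 Tdp1-/- cells complemented with human TDP1, screened without camptothecin (DMSO vehicle only), 400 cells/well. Compounds pin-transferred, cells incubated at 37 °C for at least 48 hr. Growth read as ATP-dependent luminescence (CellTiter-Glo, 30 min at RT).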
DT40 TDP1 CPT: DT40-hTDP1 cell growth loss with CPT; chicken DT40 Tdp1-/-;hTDP1 cells + 20 nM CPT, ATP luminescence, 48 h; Potency, µM (titrated, usually from 46.2 µM), for the others: at the top dose activity change, negative = growth inhibition, most hits filed as inhibitors; 420,000 tested, 12% active; AID 686979; further: potency means the concentration at half of the fitted maximal effect; nearly all actives have a fitted effect of over 55% in size
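Chicken DT40 Tdp1-/- cells stably complemented with human TDP1 were seeded at 400 cells/well in medium containing 20 nM camptothecin, exposed to pin-transferred compounds, and grown at 37 °C for at least 48 hr. Viability was read as ATP luminescence.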
IL1B secr inh: inhibitors of inflammasome signaling (IL-1 beta secretion); THP-1 LPS/ATP IL-1B secretion, AlphaLISA, 16 h; hits give low values; 360,000 tested, 4.7% active; activity change, % at 57.5 µM; in the data active means activity change below about -50%; inconclusive means mostly about -30% to -49%
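Secreted IL-1B measured by AlphaLISA bead assay after 16 h compound exposure of THP-1 cells; compounds (final up to 57.5 uM) added 1 h before LPS (250 ng/mL) and ATP (1.25 mM) stimulation; lower signal means less secretion.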
HT1080-NT tox: kills 2HG-producing HT-1080-NT fibrosarcoma cells | HT-1080-NT fibrosarcoma viability, CellTiter-Glo ATP luminescence, 48 h | Potency, µM (top dose mostly 46.1 µM), for inactives: at the highest dose activity, negative = less viability, hits mostly cytotoxic | 360,000 tested, 1.6% active | AID 686970;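 further: NT is the 2HG producing partner of a matched IDH1 knockdown line; potency means the concentration at half of the fitted maximal effect; 0% = DMSO-treated cells and -100% = media-only wells without cells; nearly all actives have a fitted effect of over 55% in size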
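Viability of the 2HG-overproducing fibrosarcoma line after 48 hours of compound exposure at 37 degrees C was determined by luminescence with CellTiter-Glo, and concentration-effect curves were then fitted and categorized.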
The depositor's hits bear a star. In the library only some 19% were active in any assay of this set; here they are far more common. Unless noted, the call rests on the fitted dose curve; in most records, active means well fitted curve in the direction sought with a large enough effect; inconclusive means small, poorly fitted or top-dose-only effect, or another doubt; inactive means no such curve, though single readings can be large; an effect the other way counts as inactive or inconclusive. Unless noted, on the % scale 0 is the no-effect control and ±100 the full control effect.

Screening Cc1nn(C(=O)N(C)C)c(C)c1CN1C(=O)c2ccccc2C1=O returned HT1080 IDH1KD tx -2%, DT40 TDP1 no CPT -3%, DT40 TDP1 CPT -17%, IL1B secr inh 30 and HT1080-NT tox -12%.
Screening COc1ccc(S(=O)(=O)Nc2ccc3c(c2)n(C)c(=O)n3C)cc1 returned HT1080 IDH1KD tx 0%, DT40 TDP1 no CPT -9%, DT40 TDP1 CPT 1%, IL1B secr inh -3 and HT1080-NT tox 25%.
`Cc1nn2c(=O)cc(COC(=O)c3ccccc3NC(=O)C(C)Oc3ccccc3)nc2s1` (stereo unspecified) gave DT40 TDP1 no CPT -20% and DT40 TDP1 CPT inconclusive.
CCc1cc(C(=O)NCCN2Cc3ccccc3OC(c3ccsc3)C2)n(C)n1 (stereo unspecified) was read as DT40 TDP1 no CPT 21µM* and DT40 TDP1 CPT inconclusive.
Screening CCC(Sc1nc(-c2ccccc2F)nc2c1Cc1c(CO)cnc(C)c1O2)C(=O)Nc1cc(C)ccc1C (stereo unspecified) returned DT40 TDP1 no CPT 0% and DT40 TDP1 CPT -11%.
For CCc1ccc(NC(=O)CSc2nc(-c3cccc(OC)c3)nc3c2Cc2c(CO)cnc(C)c2O3)cc1 the results were DT40 TDP1 no CPT 7.3µM* and DT40 TDP1 CPT 6.5µM*.
Screening CCOc1ccc(NC(=O)CC2C(=O)N(c3cccc(C)c3)C(=O)N2CCC2=CCCCC2)cc1 (stereo unspecified) returned DT40 TDP1 no CPT 23µM* and DT40 TDP1 CPT inconclusive.
Screening CCC(=O)N1CCc2cc(CNS(=O)(=O)c3ccc(Cl)s3)ccc21 returned DT40 TDP1 no CPT 16µM* and DT40 TDP1 CPT inconclusive.
For Cc1ccc(C)c(NC(=O)CN(C)C(=O)c2ccc(COc3ccccc3)cc2)c1 the results were HT1080 IDH1KD tx -19%, DT40 TDP1 no CPT inconclusive, DT40 TDP1 CPT inconclusive, IL1B secr inh -20 and HT1080-NT tox -10%.
For O=C(c1ccc2c(c1)N(Cc1cccc(Cl)c1)C(=O)c1ccccc1S2(=O)=O)N1CCN(c2cccc(C(F)(F)F)c2)CC1 the results were DT40 TDP1 no CPT inconclusive and DT40 TDP1 CPT -27%.
For CC1(C(=O)NCc2ccc(Cl)cc2)CCN1C(=O)c1cccc(F)c1 (stereo unspecified) the results were HT1080 IDH1KD tx 0%, DT40 TDP1 no CPT inconclusive, DT40 TDP1 CPT inconclusive, IL1B secr inh -2 and HT1080-NT tox 22%.
For O=C(NCCN1CCCCC1)Nc1ccc(F)cc1 the results were HT1080 IDH1KD tx 8%, DT40 TDP1 no CPT -19%, DT40 TDP1 CPT -2%, IL1B secr inh -10 and HT1080-NT tox -4%.
`CN(CCCNC(=O)c1cc2c(Cl)nc3ccccc3c2s1)Cc1ccccc1` gave HT1080 IDH1KD tx 16µM*, DT40 TDP1 no CPT 21µM*, DT40 TDP1 CPT 15µM*, IL1B secr inh -82* and HT1080-NT tox 16µM*.
Screening COc1ccccc1NC(=S)NC1CCCCCC1 returned HT1080 IDH1KD tx 2%, DT40 TDP1 no CPT 18µM*, DT40 TDP1 CPT inconclusive, IL1B secr inh -3 and HT1080-NT tox 30%.
`COc1cc2ncnc(NCc3cccc(F)c3F)c2cc1OC` gave HT1080 IDH1KD tx 5%, DT40 TDP1 no CPT inconclusive, DT40 TDP1 CPT inconclusive, IL1B secr inh 12 and HT1080-NT tox -6%.
For COC(=O)c1c(N)sc(C(=O)N2CCOCC2)c1C the results were HT1080 IDH1KD tx -1%, DT40 TDP1 no CPT -12%, DT40 TDP1 CPT -1%, IL1B secr inh 44 and HT1080-NT tox 1%.
For COc1ccc(N2C(=NC(=O)c3ccccc3)SC3CS(=O)(=O)CC32)cc1 (stereo unspecified) the results were HT1080 IDH1KD tx -9%, DT40 TDP1 no CPT -15%, DT40 TDP1 CPT -1%, IL1B secr inh 8 and HT1080-NT tox -5%.
Screening COc1cc2c(cc1OC)C(C)N(C(C)=O)CC2 (stereo unspecified) returned HT1080 IDH1KD tx -6%, DT40 TDP1 no CPT 1%, DT40 TDP1 CPT -5%, IL1B secr inh 11 and HT1080-NT tox -1%.
Screening CC1=NN(C2=NS(=O)(=O)c3ccccc32)C(C)(O)C1 (stereo unspecified) returned HT1080 IDH1KD tx 4%, DT40 TDP1 no CPT 0.37µM*, DT40 TDP1 CPT 0.41µM*, IL1B secr inh 21 and HT1080-NT tox 2%.
O=C(c1ccco1)N1CCCN(Cc2nc(-c3ccc4c(c3)OCO4)no2)CC1 was read as HT1080 IDH1KD tx -1%, DT40 TDP1 no CPT 16µM*, DT40 TDP1 CPT -10%, IL1B secr inh 4 and HT1080-NT tox -17%.
Screening COc1ccc(/C=C/C(=O)c2cc(F)ccc2OC(=O)c2ccc(OC)c(OC)c2)cc1OC returned HT1080 IDH1KD tx inconclusive, DT40 TDP1 no CPT -69%, DT40 TDP1 CPT inconclusive, IL1B secr inh -29 and HT1080-NT tox inconclusive.
Screening COc1cccc(CC(=O)Nc2nc(-c3cc(OC)ccc3OC)cs2)c1 returned HT1080 IDH1KD tx 1%, DT40 TDP1 no CPT -19%, DT40 TDP1 CPT -25%, IL1B secr inh -26 and HT1080-NT tox 3%.
For CCNC(=S)NNC(=O)c1cc(-c2cccc(C)c2)nc2ccccc12 the results were HT1080 IDH1KD tx 6.3µM*, DT40 TDP1 no CPT 7.3µM*, DT40 TDP1 CPT 21µM*, IL1B secr inh -11 and HT1080-NT tox inconclusive.
For CNC(=O)CN(c1ccc(C23CC4CC(CC(C4)C2)C3)cc1)S(C)(=O)=O the results were HT1080 IDH1KD tx -9%, DT40 TDP1 no CPT 26µM*, DT40 TDP1 CPT inconclusive, IL1B secr inh -6 and HT1080-NT tox -10%.
`CCOC(=O)c1cccc(NC(=O)C2CCN(S(=O)(=O)c3ccc4c(c3)oc(=O)n4C)CC2)c1` gave DT40 TDP1 no CPT 21µM* and DT40 TDP1 CPT inconclusive.
O=C1C(NS(=O)(=O)c2ccc(Cl)cc2)=C(N2CCCCC2)C(=O)c2ccccc21 was read as HT1080 IDH1KD tx inconclusive, DT40 TDP1 no CPT 18µM*, DT40 TDP1 CPT 26µM*, IL1B secr inh inconclusive and HT1080-NT tox inconclusive.
COc1ccc(CCNC(=O)CSc2nnc(-c3ccccc3)c3ccccc23)cc1OC was read as HT1080 IDH1KD tx 7%, DT40 TDP1 no CPT inconclusive, DT40 TDP1 CPT 16µM*, IL1B secr inh 0 and HT1080-NT tox 9%.
`COC(=O)[C@@]12C[C@@H](CC(=O)NCCc3ccccc3OC)C(=O)N(CCc3ccc(OC)c(OC)c3)C1=CCC(C)(C)C2` gave HT1080 IDH1KD tx inconclusive, DT40 TDP1 no CPT inconclusive, DT40 TDP1 CPT 23µM*, IL1B secr inh -4 and HT1080-NT tox inconclusive.
`CCn1nc(C(=O)Nc2cccc(S(=O)(=O)N3CCCC3)c2)c2ccccc2c1=O` gave HT1080 IDH1KD tx -25%, DT40 TDP1 no CPT inconclusive, DT40 TDP1 CPT inconclusive, IL1B secr inh -15 and HT1080-NT tox -20%.
`Cc1ccccc1-c1cc(C(=O)Nc2sc(C(=O)OC(C)C)c(C)c2C#N)c2ccccc2n1` gave HT1080 IDH1KD tx inconclusive, DT40 TDP1 no CPT 21µM*, DT40 TDP1 CPT 23µM*, IL1B secr inh -27 and HT1080-NT tox inconclusive.
